In ChEMBL document CHEMBL1157539, “Thousands of chemical starting points for antimalarial lead identification” (Nature, 2010):

tested on: Plasmodium falciparum; experiment: GSK_TCMDC: Inhibition of Plasmodium falciparum Dd2 in whole red blood cells, using parasite LDH activity as an index of growth. Test compounds present at 2uM; assay type: functional

SMILES | Inhibition
Nc1c2ccccc2nc2ccc(Cl)cc12 | 100%
CCCCN(CCCC)CCNC(=O)c1cc(OC(F)(F)F)ccc1O | 90%
CCOC(=O)c1ccc(NC(=O)Nc2cccc(-c3cccc(-c4nc5ccccc5[nH]4)c3)c2)cc1 | 99%
c1nc2nc3c(c(Nc4ccc5c(c4)CCC5)n2n1)CCC3 | 70%
COc1cc(Cc2c(C)nc3nc(N)nc(N)c3c2C)c(Br)c(OC)c1OC.Cl | 0%
COc1ccc(Nc2nccc(N3CCC(NC(=O)Nc4cc(C)ccc4C)C3)n2)cc1 (stereo unspecified) | 37%
Cl.NC1(C(=O)O)Cc2ccc(Cl)cc2C1 (stereo unspecified) | 1%
Cc1cccc(CNc2nc(C)cc(NCCC(=O)Nc3ccccc3)n2)c1.O=C(O)C(F)(F)F | 54%
Cc1cc(C=C2SC(=Nc3ccccc3)N(C3CCCC3)C2=O)c(C)n1-c1ccc(Cl)cc1 | 70%
COc1ccc(CCn2c(=N)c(C(=O)NCc3ccc(C)cc3)cc3c(=O)n4ccccc4nc32)cc1 | 16%
CCCN1CCN(CCCCNc2c3ccccc3nc3ccccc23)CC1.Cl | 0%
CCCCCCc1cc(Oc2c(I)cc(C[C@H](N)C(=O)O)cc2I)ccc1O | 0%
O=S(=O)(c1csc2ccccc12)N(CCC(O)(C(F)(F)F)C(F)(F)F)Cc1cccc(O)c1 | 100%
COc1ccc(CN2CCCN(Cc3cccc(C(=O)Nc4ccc(C(C)(C)C)cc4)c3)CC2)cc1.O=C(O)C(F)(F)F | 3%
CCN1C(=O)C(CC(=O)Nc2cccc(Cl)c2)N(Cc2ccc(OC)c(OC)c2)C1=S (stereo unspecified) | 68%
CCOc1cc(C)ccc1C1CCN(CCCCNC(=O)c2ccc(-c3ccc(Cl)cn3)cc2)CC1.Cl | 8%
CCc1c[nH]c2c(N(c3ccccc3)S(C)(=O)=O)cc(C(=O)N[C@@H](Cc3ccccc3)[C@H](O)CNCc3cccc(C(F)(F)F)c3)cc12.O=CO | 98%
COc1ccc2nccc(CCC3(O)CCC(NCc4cc5c(cc4F)SCC(=O)N5)CC3)c2c1 (stereo unspecified) | 48%
Cc1ccccc1CNc1noc(-c2c(F)cccc2Cl)n1 | 90%
Cc1ccc(NC(=O)Nc2ccc(I)c(OCCN(C)C)c2)cc1Cl | 22%
O=C(Nc1cc(Cl)ccc1-n1cncn1)C1(c2ccccc2)CC1 | 91%
Cn1cc(C2CCN(CCCCCNC(=O)/C=C/c3ccc(Cl)c(Cl)c3)CC2)c2cc(O)ccc21 | 0%
CCOC(=O)c1[nH]c2cc(Cl)cc(Cl)c2c1/C=C/C(=O)Nc1ccc(-c2cnc(NC(C)=O)[nH]2)cc1 | 65%
CC(=O)c1c(Cc2ccccc2Cl)c[nH]c1C | 53%
Cc1cccc2nc(-c3ccc(-c4ccc(NC(=O)Nc5ccc(Cl)c(Cl)c5)cc4)cc3)[nH]c12 | 100%
Br.CC[C@H]1CN2CCc3cc(OC)c(OC)cc3[C@@H]2C[C@@H]1CC1=NCCc2c1[nH]c1ccc(OCc3ccccc3)cc21 | 89%
